We go through five compounds from PubChem BioAssay.

A short description of assay [1]: yeast TOR pathway RPL19A-GFP modulators, primary screen, cell-based, S. cerevisiae, multiplex flow cytometry (AID 1862; in the data active = percent of DMSO control GFP below about 86%;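 note: lower values mimic rapamycin by blocking the RPL19A rise seen in DMSO cells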). To be noted: S. cerevisiae RPL19A-GFP strain, flow cytometry fluorescence, 3 h; at 10 µM; stronger effect = lower value.
The nature of assay [2]: modulators of MEP2-GFP levels in yeast, primary screen, S. cerevisiae, multiplex flow cytometry (AID 1867;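 active = GFP response, as percent of the DMSO control, above the screen-wide mean plus 3 SD, about 139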;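 note: median GFP channel fluorescence of barcode-gated MEP2-GFP cells measured by flow cytometry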). The following applies: S. cerevisiae MEP2-GFP strain, 3 h, at 10 µM, stronger effect = higher value, 100% means same as DMSO wells. On the technique in general: In flow cytometry, cells or beads pass a laser one at a time.
Assay [3] is described as follows: modulators of CIT2-GFP expression in yeast, primary screen, S. cerevisiae, GFP fusion, multiplex flow cytometry (AID 1870;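 active = percent response above a set limit, the screen-wide mean plus 3 SD, cut at about 130% in these data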;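 note: barcoded CIT2-GFP strain pooled with four other GFP strains with rapamycin as positive control; median GFP fluorescence per well over plate mean of DMSO wells so 100% = DMSO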). The following applies: 3 h, at 10 µM, stronger effect = higher value.
A short description of assay [4]: modulators of LAP4-GFP expression in yeast, primary screen, S. cerevisiae, multiplex flow cytometry (AID 1873;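 active = GFP signal, as percent of the solvent control, above the screen mean plus 3 SD, about 149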). The following applies: 3 h, at 10 µM, stronger effect = higher value.
The nature of assay [5]: modulators of AGP1-GFP expression in yeast TOR pathway, primary screen, cell-based, multiplex flow cytometry, S. cerevisiae (AID 1887;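 active = GFP signal above the screen-wide mean plus 3 SD, that is over about 124.5% of the solvent control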;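 note: AGP1-GFP fusion strain of S. cerevisiae within a five-strain barcoded multiplex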). To be noted: 3 h, at 10 µM, stronger effect = higher value.
Assay [6] in a line: inhibitors of CD8+ T cell-vesicle binding, pilot screen, LFA-1/ICAM-1 modulator project, MLPCN validation set, flow cytometry (AID 2523;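 active = response below a set limit, under 55% cells CD8-positive and vesicle-bound, and CD8 cells' 90th-percentile brightness under 279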;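 for vesicle binding response: mean PE anti-B7-1 fluorescence of CD8+ cells relative to row control; 100% = QL9-loaded vesicles with DMSO vehicle in the same plate row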). To be noted: 2C mouse CD8+ T cells, at 7 µM, stronger effect = lower value; double positive events: measured here: CD8+/vesicle+ event percentage.
In assay [7] the target is Integrin beta-1 (Homo sapiens) + Integrin alpha-4 (Homo sapiens) (UniProt P13612+P05556). Description: inhibition of HUTS-21 binding to VLA-4, pilot screen, VLA-4 allosteric modulator project, U937 cells, HUTS-21 mAb, flow cytometry, validation set (AID 2674;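 active = inhibition above 50%, about 3 SD of the validation set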;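 note: antibody binding induced by the VLA-4 ligand LDV present at three times its Kd; 0% = LDV ligand with antibody and no compound and 100% = antibody without LDV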). To be noted: HUTS-21 LIBS mAb binding, at 6.7 µM, stronger effect = higher value, binding induced by LDV ligand.
Assay [8] in a line: superoxide lowering in aged yeast cells, pilot screen, validation compound set (AID 2706;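 active = superoxide response below 65% of plate, a cut near 3 SD across the whole screen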;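 note: yeast exposed to compound for one week at 30 degrees C before staining; 100% = mean of all compound wells on the same plate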). The following applies: S. cerevisiae aging, superoxide DHE fluorescence; at 10 µM; stronger effect = lower value.
In assay [9] the target is Beta-adrenergic receptor kinase 1 (Homo sapiens) (UniProt P25098). As to the kind of experiment: GRK2 binders displacing RNA aptamer, biochemical, validation, human GRK2, bead flow cytometry (AID 488806;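 active = aptamer binding inhibition above 30%, about 3 SD of noise from non-fluorescent compounds; inactive = inhibition at or below 30%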). To be noted: bead-bound GRK2, FAM-aptamer displacement, at 10 µM, stronger effect = higher value.
Assay [10] addresses Beta-2 adrenergic receptor (Homo sapiens) (UniProt P07550). Description: beta2AR agonists driving receptor internalization, pilot screen, cell-based, FAP fluorogen, flow cytometry, validation set (AID 504459;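 active = percent response above 42, roughly 3 SD of non-fluorescent test compounds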;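 note: agonist-driven loss of surface beta2AR via internalization measured by FAP dye flow cytometry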). To be noted: Am2.2-beta2AR cells, FAP surface receptor flow cytometry; at 10 µM; stronger effect = higher value.
For assay [11], the target named is AP-2 complex subunit beta (Homo sapiens) (UniProt P63010). As to the kind of experiment: inhibitors of arrestin peptide binding to AP2, pilot screen, biochemical, validation set, GST-AP2 beads, flow cytometry (AID 504541;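 active = inhibition above 54%, about 3 SD of non-fluorescent compounds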;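 note: AP2 carries R879A mutation and is captured from E. coli lysate; bead-bound FITC arrestin peptide fluorescence measuring arrestin peptide binding to AP2; 0% = DMSO wells and 100% = excess unlabeled arrestin peptide control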). To be noted: FITC arrestin peptide, at 10 µM, stronger effect = higher value, AP2 beta2 appendage fragment, R879A mutant.
Assay [12] is described as follows: yeast V-ATPase proton transport modulators, S. cerevisiae, pHLuorin, HTS validation (AID 504600; in the data active = response above about 15%;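 note: plate controls were DMSO for no effect and reference compound for full effect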). To be noted: S. cerevisiae pHLuorin cytosolic pH, at 10 µM, stronger effect = higher value.
In assay [13] the test system is anti-desmoglein-3 scFv antibody binding to human DSG3. Description: inhibitors of anti-DSG3 scFv binding to DSG3, pilot screen, biochemical, validation compound set, bead-based, flow cytometry (AID 588368;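 active = binding below the plate cutoff, the plate median minus 3 SD, with a reading above zero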;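 note: signal is the median channel fluorescence of bead-bound GFP antibody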). The following applies: Protein G beads, DSG3-Fc, scFv-GFP binding, at 10 µM, stronger effect = lower value.
The nature of assay [14]: inhibitors of fungal efflux pumps CDR1, CDR2, MDR1, pilot screen, validation compound set, multiplex, phenotypic (AID 588506;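 active = efflux inhibition above 0.42, the validation set average plus 4 SD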;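 note: Nile Red retained in cells so higher fluorescence means more efflux inhibition; 0 = negative control wells and 1 = enniatin B 25 µM full block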). To be noted: S. cerevisiae pump-expressing triplex, Nile Red efflux flow cytometry; at 10 µM; stronger effect = higher value; the pumps come from Candida albicans.
In assay [15] the target is ATP-binding cassette sub-family B member 6 (Homo sapiens) (UniProt Q9NP58). Description: ABCB6 transporter inhibitors, pilot screen, K562-ABCB6 cells, flow cytometry, validation set (AID 588550;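 active = inhibition above the screen-wide mean plus 3 SD, about 51%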;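 note: 0% = DMSO wells and 100% = benzethonium chloride 70 µM positive control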). To be noted: K562-ABCB6 porphyrin accumulation, 1 h, at 10 µM, stronger effect = higher value.
Assay [16] in a line: promoters of myeloid differentiation in arrested cells, primary screen, cell-based, GFP/MAC1 double positive, flow cytometry, validation set (AID 588685).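 Note: compound exposure lasts four days before antibody staining and flow analysis; 0% = DMSO wells and 100% = 5 µM fulvestrant positive control.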 To be noted: ER-HoxA9 marrow cells, stronger effect = higher value, normalized: vehicle 0, fulvestrant 100.

Results filed as inconclusive are left out. Active and inactive are the calls of the source.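 Rule for the calls, unless noted: active = differentiation response of at least 50%, scaled between solvent and reference control, from cells with both markers; inactive = the rest.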

Beta-adrenergic receptor kinase 1 (Homo sapiens), sequence (P25098 whole entry, looked up): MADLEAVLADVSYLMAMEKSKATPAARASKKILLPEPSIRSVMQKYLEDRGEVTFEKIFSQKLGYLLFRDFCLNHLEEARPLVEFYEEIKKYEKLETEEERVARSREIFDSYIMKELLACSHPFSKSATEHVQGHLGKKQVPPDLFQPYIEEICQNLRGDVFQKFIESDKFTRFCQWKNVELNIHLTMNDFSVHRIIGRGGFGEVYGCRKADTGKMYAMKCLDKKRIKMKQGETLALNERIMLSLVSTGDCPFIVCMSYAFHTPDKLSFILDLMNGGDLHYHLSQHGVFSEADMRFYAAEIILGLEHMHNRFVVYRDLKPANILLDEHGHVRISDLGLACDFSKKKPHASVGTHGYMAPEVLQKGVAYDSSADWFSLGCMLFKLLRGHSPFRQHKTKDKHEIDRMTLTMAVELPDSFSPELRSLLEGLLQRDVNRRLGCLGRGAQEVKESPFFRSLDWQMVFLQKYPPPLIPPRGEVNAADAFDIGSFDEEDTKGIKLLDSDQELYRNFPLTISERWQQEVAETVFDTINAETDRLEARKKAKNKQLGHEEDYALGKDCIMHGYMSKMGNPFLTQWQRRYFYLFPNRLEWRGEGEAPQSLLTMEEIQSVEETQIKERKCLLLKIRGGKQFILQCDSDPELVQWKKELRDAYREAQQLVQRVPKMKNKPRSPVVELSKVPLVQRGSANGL
Integrin beta-1 (Homo sapiens) + Integrin alpha-4 (Homo sapiens), sequence (P05556 whole entry, looked up): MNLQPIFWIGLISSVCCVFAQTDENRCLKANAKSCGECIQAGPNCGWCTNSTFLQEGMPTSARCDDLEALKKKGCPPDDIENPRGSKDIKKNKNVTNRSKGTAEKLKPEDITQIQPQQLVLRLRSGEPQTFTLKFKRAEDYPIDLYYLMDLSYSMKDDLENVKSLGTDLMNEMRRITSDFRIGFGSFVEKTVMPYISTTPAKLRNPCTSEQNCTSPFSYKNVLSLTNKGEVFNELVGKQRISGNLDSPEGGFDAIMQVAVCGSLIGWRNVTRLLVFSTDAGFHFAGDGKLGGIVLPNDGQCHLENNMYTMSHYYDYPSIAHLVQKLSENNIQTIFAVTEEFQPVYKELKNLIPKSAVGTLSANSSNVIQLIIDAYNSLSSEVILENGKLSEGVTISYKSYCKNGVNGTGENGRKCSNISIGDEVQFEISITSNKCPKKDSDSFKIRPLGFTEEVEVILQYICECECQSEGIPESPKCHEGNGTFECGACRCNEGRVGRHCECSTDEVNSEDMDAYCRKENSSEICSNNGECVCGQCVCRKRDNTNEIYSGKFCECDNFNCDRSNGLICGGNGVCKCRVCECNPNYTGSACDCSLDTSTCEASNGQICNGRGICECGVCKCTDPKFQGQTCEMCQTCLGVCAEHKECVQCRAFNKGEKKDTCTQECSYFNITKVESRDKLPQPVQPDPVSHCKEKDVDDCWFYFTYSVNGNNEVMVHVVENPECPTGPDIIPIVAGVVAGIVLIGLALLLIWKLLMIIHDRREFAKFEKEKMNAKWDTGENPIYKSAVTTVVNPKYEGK
Integrin beta-1 (Homo sapiens) + Integrin alpha-4 (Homo sapiens), sequence (P13612 whole entry, looked up): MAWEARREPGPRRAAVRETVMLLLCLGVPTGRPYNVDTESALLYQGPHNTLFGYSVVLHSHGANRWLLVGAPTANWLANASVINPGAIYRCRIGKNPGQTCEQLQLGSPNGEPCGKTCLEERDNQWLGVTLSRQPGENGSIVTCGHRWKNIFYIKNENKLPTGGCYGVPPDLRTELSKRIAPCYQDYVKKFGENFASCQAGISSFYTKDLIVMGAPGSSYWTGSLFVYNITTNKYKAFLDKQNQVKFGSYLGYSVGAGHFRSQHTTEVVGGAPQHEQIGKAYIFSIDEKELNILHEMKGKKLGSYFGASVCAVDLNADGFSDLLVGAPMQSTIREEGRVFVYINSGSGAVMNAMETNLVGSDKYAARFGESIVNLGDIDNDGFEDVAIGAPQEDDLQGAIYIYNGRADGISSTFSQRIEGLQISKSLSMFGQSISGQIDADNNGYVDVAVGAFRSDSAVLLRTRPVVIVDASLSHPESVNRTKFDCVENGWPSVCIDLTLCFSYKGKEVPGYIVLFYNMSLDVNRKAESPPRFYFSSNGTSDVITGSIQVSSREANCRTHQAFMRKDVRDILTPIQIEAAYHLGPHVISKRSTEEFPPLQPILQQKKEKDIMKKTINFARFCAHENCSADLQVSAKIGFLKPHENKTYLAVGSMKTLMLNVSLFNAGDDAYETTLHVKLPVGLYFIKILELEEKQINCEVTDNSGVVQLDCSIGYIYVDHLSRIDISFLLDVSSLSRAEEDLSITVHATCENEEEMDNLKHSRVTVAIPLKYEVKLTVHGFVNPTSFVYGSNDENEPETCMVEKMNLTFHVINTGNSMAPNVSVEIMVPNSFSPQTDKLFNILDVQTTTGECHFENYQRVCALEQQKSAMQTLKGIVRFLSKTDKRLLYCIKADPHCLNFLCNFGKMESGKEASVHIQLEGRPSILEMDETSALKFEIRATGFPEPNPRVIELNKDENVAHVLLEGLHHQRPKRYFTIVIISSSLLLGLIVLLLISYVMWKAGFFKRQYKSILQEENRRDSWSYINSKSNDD
ATP-binding cassette sub-family B member 6 (Homo sapiens), sequence (Q9NP58 whole entry, looked up): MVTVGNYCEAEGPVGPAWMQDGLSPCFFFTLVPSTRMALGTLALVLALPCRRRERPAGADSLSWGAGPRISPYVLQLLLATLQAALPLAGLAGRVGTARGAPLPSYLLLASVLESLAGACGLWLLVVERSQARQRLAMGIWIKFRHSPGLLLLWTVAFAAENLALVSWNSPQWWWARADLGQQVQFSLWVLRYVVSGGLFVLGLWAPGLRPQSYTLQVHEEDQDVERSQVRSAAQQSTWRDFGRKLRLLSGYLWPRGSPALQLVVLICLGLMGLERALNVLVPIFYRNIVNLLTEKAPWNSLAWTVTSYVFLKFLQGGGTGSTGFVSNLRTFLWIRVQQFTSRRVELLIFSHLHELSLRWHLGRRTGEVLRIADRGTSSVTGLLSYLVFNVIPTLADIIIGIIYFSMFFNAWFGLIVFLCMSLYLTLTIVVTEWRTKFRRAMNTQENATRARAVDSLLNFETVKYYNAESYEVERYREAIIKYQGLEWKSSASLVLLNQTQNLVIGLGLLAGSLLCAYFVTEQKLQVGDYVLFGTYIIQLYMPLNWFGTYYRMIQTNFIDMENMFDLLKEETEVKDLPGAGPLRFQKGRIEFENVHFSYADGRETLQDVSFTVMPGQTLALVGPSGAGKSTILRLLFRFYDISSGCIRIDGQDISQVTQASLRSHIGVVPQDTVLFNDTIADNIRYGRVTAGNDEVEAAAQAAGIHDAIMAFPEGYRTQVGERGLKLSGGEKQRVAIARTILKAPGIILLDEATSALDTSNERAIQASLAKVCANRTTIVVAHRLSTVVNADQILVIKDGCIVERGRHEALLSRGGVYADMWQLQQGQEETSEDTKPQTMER
AP-2 complex subunit beta (Homo sapiens), sequence (P63010 whole entry, looked up, the tested form may be a part, one chain of several): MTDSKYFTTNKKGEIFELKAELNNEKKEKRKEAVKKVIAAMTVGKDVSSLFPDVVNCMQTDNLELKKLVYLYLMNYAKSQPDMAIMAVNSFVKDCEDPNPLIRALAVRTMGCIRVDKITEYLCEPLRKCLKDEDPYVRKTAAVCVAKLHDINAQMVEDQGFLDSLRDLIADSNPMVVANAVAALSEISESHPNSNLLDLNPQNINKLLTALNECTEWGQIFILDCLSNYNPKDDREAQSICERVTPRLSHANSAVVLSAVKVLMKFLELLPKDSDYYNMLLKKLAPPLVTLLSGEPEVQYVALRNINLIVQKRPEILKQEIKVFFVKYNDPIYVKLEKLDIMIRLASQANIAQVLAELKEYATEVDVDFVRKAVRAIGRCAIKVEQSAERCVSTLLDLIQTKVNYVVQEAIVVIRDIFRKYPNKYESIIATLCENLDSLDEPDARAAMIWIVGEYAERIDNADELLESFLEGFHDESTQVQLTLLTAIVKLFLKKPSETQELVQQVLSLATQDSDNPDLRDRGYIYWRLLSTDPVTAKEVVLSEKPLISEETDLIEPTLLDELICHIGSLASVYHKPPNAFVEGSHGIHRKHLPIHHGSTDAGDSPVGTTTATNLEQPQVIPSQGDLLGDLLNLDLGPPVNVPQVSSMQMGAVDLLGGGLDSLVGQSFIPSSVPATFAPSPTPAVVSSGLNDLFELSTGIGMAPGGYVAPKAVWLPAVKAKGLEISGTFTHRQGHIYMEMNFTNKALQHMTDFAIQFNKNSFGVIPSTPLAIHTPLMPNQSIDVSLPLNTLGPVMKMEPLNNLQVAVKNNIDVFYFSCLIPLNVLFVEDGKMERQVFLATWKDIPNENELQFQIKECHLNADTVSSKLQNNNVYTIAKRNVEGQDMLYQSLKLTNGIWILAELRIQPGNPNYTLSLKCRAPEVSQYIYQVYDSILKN
Beta-2 adrenergic receptor (Homo sapiens), sequence (P07550 whole entry, looked up): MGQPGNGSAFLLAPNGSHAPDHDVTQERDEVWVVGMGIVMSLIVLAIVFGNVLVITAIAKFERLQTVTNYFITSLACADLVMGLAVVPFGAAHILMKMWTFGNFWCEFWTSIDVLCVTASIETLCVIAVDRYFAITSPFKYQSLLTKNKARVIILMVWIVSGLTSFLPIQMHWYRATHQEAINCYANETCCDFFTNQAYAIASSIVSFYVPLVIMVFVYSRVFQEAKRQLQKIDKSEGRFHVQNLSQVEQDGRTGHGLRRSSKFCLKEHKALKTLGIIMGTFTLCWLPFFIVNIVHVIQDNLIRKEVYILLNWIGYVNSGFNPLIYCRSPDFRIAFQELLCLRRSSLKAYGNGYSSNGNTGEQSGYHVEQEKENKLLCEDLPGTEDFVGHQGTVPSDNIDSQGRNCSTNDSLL

A word on the inhibition: it is the drop in the measured response relative to a control, in per cent. On to `Cc1ccc(C2CC(=O)C(C=NCCN3CCN(C(=S)Nc4ccccc4)CC3)=C(O)C2)cc1` (stereo not given), for which the percent of DMSO control GFP in assay [1] was 103% (inactive). Moreover, the values for the GFP response vs DMSO in assay [2] and in assay [4] were 104% (inactive) and 110% (inactive), respectively. In assay [3], the percent response of DMSO control is 91.2% (inactive). The GFP response, % of DMSO in [5] was 107% (inactive). For the same compound, the double positive events in assay [6] came out at 60.8%. The vesicle binding response in assay [6] is 417% (inactive). Besides, the inhibition in assay [7] was -0.27% (inactive); in assay [11] it was -7.49% (inactive); in assay [15], 3% (inactive). The superoxide response (% of plate) in assay [8] is 104% (inactive). Further, the aptamer binding inhibition in [9] is 5% (inactive). Further, the response in [10] is -26.2% (inactive); in [12] it was -3.06% (inactive). In addition, in assay [13], the binding (% of control) is 101% (inactive). Moreover, the efflux inhibition (fraction of control) in assay [14] is 0.5 (active). For the same compound, in assay [16], the differentiation response was -10.9% (inactive).
Regarding `O=C(NC(=S)Nc1ccc2c(c1)OCCO2)c1ccccc1F`, the percent of DMSO control GFP in assay [1] is 103% (inactive). Also, the GFP response vs DMSO was 108% (inactive) in assay [2] and 93% (inactive) in assay [4]. In assay [3], the percent response of DMSO control was 101% (inactive). The GFP response, % of DMSO in [5] was 97.7% (inactive). This compound also gave a double positive events in assay [6] of 61.5%. Besides, the vesicle binding response in assay [6] is 2360% (inactive). Further, the inhibition in [7] is 1.12% (inactive); in [11], 7.78% (inactive); in [15], 9% (inactive). For the same compound, in [8], the superoxide response (% of plate) is 109% (inactive). The aptamer binding inhibition in assay [9] is 2% (inactive). Besides, the response in assay [10] is 5.42% (inactive); in [12], 1.01% (inactive). Besides, the binding (% of control) in assay [13] is 98.5% (inactive). In assay [14], the efflux inhibition (fraction of control) was -0.12 (inactive). Also, the differentiation response in assay [16] was 0% (inactive).
Turning to `O=C1CC(c2ccc(O)cc2)Oc2cc(O)cc(O)c21` (stereo not given), in assay [1], the percent of DMSO control GFP is 107% (inactive). The results for the GFP response vs DMSO in assay [2] and in [4] were 99.3% (inactive) and 104% (inactive), respectively. In assay [3], the percent response of DMSO control is 107% (inactive). The GFP response, % of DMSO in assay [5] was 110% (inactive). Besides, in [6], the double positive events amounted to 61.7%. In addition, in [6], the vesicle binding response was 238% (inactive). Further, the results for the inhibition in assay [7], in assay [11] and in assay [15] were -31.6% (inactive), -6.71% (inactive) and 9% (inactive), respectively. Further, in [8], the superoxide response (% of plate) was 91.7% (inactive). For the same compound, in assay [9], the aptamer binding inhibition was 1% (inactive). For the same compound, the response in [10] was -11.3% (inactive); in [12], 4.67% (inactive). Further, the binding (% of control) in [13] is 94.3% (inactive). Also, the efflux inhibition (fraction of control) in assay [14] was -0.26 (inactive). Moreover, the differentiation response in assay [16] is 1.22% (inactive).
Consider `CCC(=O)Nc1ccc(C(=O)N2CCN(C(=O)c3ccco3)CC2)cc1`, for which the percent of DMSO control GFP in [1] was 101% (inactive). The GFP response vs DMSO in assay [2] is 109% (inactive); in [4], 101% (inactive). Moreover, the percent response of DMSO control in assay [3] is 104% (inactive). The GFP response, % of DMSO in assay [5] is 99.7% (inactive). Besides, the double positive events in [6] came out at 64.9%. The vesicle binding response in assay [6] is 202% (inactive). The inhibition is 4.73% (inactive) in [7], 0.87% (inactive) in assay [11] and 0% (inactive) in [15]. Moreover, the superoxide response (% of plate) in assay [8] is 101% (inactive). The aptamer binding inhibition in assay [9] is 0% (inactive). The results for the response in [10] and in assay [12] were -11.7% (inactive) and -1.11% (inactive), respectively. For the same compound, the binding (% of control) in [13] was 95.5% (inactive). Also, in assay [14], the efflux inhibition (fraction of control) was -0.23 (inactive). Moreover, the differentiation response in assay [16] was 7.09% (inactive).
With `Cn1cc(CN2CCC(C(=O)N3CCCCC3)CC2)c(-c2ccccc2F)n1`, in assay [1], the percent of DMSO control GFP was 95.9% (inactive). The results for the GFP response vs DMSO in assay [2] and in assay [4] were 137% (inactive) and 85.8% (inactive), respectively. In assay [3], the percent response of DMSO control was 104% (inactive). In assay [5], the GFP response, % of DMSO is 94.2% (inactive). Also, the double positive events in assay [6] came to 63.2%. Moreover, the vesicle binding response in [6] was 131% (inactive). Besides, the inhibition in assay [7] was 5.49% (inactive); in assay [11] it was 0.65% (inactive); in [15] it was 16% (inactive). Moreover, the superoxide response (% of plate) in [8] was 92.8% (inactive). Moreover, the aptamer binding inhibition in [9] is 4% (inactive). The response in assay [10] was -5.43% (inactive); in assay [12], -1.21% (inactive). In assay [13], the binding (% of control) was 104% (inactive). Further, the efflux inhibition (fraction of control) in [14] is -0.02 (inactive). In addition, the differentiation response in assay [16] was 0% (inactive).
